Assay results from PubChem BioAssay AID2315 (National Center for Advancing Translational Sciences (NCATS), 2010).
Out of some 290,000 compounds screened, about 27,000 (9.3%) were called active. Rule as the data show it: active = inhibition mostly above about 28% (no sharp cut-off); inactive = mostly below about 43%. This excerpt belongs to a sample that is enriched for actives.

Experiment: A qHTS for Small Molecule Inhibitors of Shiga Toxin; also: 0% is about no effect
Conditions: Vero cells, Shiga toxin protein synthesis inhibition reporter; at 38.7 µM, hits give high values

Row | SMILES | inhibition
1 | CN1/C(=C\C(=O)c2cccnc2Cl)C(C)(C)c2ccccc21 | -10.8% (active)
2 | O=c1cc(-c2ccc(O)cc2)oc2c([C@@H]3O[C@H](CO)[C@@H](O)[C@H](O)[C@H]3O)c(O)cc(O)c12 | 18.1% (inactive)
3 | Cc1cc(=O)[nH]c(N/N=C/c2c(C)nn(-c3ccccc3Cl)c2Cl)n1 | 47% (inactive)
4 | CC1COc2ccccc2N1C(=O)c1ccc(F)cc1 (stereo unspecified) | -4.1% (inactive)
5 | CCN(C(=O)COC(=O)c1ccc(COc2ccc3c(C)cc(=O)oc3c2)cc1)C1CCS(=O)(=O)C1 (stereo unspecified) | 33% (inactive)
6 | Cc1noc(C)c1CCC(=O)O | 17.5% (inactive)
7 | COc1ccccc1NC(=O)c1ccc(N2CC3CC(C2)c2cccc(=O)n2C3)c(NC(=O)c2cccnc2)c1 (stereo unspecified) | 7.14% (inactive)
8 | CCOCCCNC(=O)c1cn(CC(C)C)c(=O)c2c1c1ccccc1n2C | -4% (inactive)
9 | CC(=O)N1c2ccc(S(=O)(=O)N3CCC(C(=O)NC4CCCC(C)C4C)CC3)cc2CC1C (stereo unspecified) | -3.25% (inactive)
10 | O=C(C1CCN(S(=O)(=O)c2ccc(Br)s2)CC1)N1CCN(c2ccccc2)CC1 | 14.2% (inactive)
11 | NS(=O)(=O)c1ccc(NC(=S)NC(=O)c2cccnc2)cc1 | -16% (inactive)
12 | COc1cccc2sc(NNC(=O)c3nc4ccccc4s3)nc12 | 19.2% (inactive)
13 | Cn1nccc1NS(=O)(=O)c1ccc(F)cc1 | 160% (active)
14 | COc1ccc2cc(CCl)c(Cl)nc2c1 | 14.8% (inactive)
15 | COc1ccc(N2CC(C(=O)N[C@@H](C)C(=O)N3CCCCC3)CC2=O)cc1 (stereo partly specified) | -4.4% (inactive)
16 | CCOC(=O)CCCN1CC(O)=C(c2nc3ccccc3s2)C1=N | 21.6% (inactive)
17 | CN(CC(=O)Nc1c(Cl)cccc1Cl)C(=O)c1ccncc1 | -30.3% (inactive)
18 | CC1=C(C(=O)Nc2ccccc2)S(=O)(=O)CCO1 | 31.9% (inactive)
19 | COc1ccccc1OCc1nnc(SCC(N)=O)n1-c1ccccc1 | 7.34% (inactive)
20 | COC(=O)CN1C(=O)[C@H]2[C@@H](/C=C/c3ccccc3)N3C(=O)CN(CC4CC4)C(=O)[C@@]3(Cc3ccccc3)[C@H]2C1=O | -11.8% (inactive)
21 | COc1ccc(-c2ocnc2C(=O)Nc2ccc3c(c2)CCC3)cc1 | -10.8% (inactive)
22 | CCc1ccc(Nc2nnc(SCC(=O)c3ccc4c(c3)NC(=O)CO4)s2)cc1 | 32.3% (inactive)
23 | CSCC[C@H](NC(=O)N1CCn2c1nc1ccccc12)C(=O)NC1CCCCC1 | 21.5% (inactive)

Row | SMILES | inhibition
24 | CC1(C(=O)NNC(=S)NCC2CCCO2)CC1(Cl)Cl (stereo unspecified) | -2.83% (inactive)
25 | COc1ccccc1C(=O)N(C1=NC(C)CS1)c1ccc(Cl)cc1 (stereo unspecified) | -5.01% (inactive)
26 | S=C(Nc1cccnc1)Nc1ccccn1 | -1.64% (inactive)
27 | COc1ccc(N2CCN(C(=O)CSc3ncnc4c3cnn4-c3ccc(OC)cc3)CC2)cc1 | -9.91% (inactive)
28 | COC(=O)c1ccc(Nc2ncnc3sccc23)cc1 | 42% (active)
29 | O=C(Nc1nc(-c2ccncc2)cs1)C1COc2ccccc2O1 (stereo unspecified) | -4.34% (inactive)
30 | O=C(CNC(=O)c1ccccc1)Oc1ccc([N+](=O)[O-])cc1 | -10.1% (inactive)
31 | CC(C)CC(=O)N/C(N)=N/c1nc2ccccc2s1 | 61.6% (active)
32 | COC(=O)c1ccc2ccccc2c1OC1OC(CO)C(O)C(O)C1NC(C)=O (stereo unspecified) | -11.3% (inactive)
33 | CC(C)=CCN1CCN(Cc2cc3ccccc3[nH]2)CC1CCO (stereo unspecified) | 1.5% (inactive)
34 | Cc1ccc(O)c(NC(=O)COc2cc(C)ccc2C)c1 | -27.8% (inactive)
35 | COc1cc2c(cc1OC)C(C(=O)Nc1cc(C)c(OC)c(C)c1)CC(=O)N2 (stereo unspecified) | 7.56% (inactive)
36 | O=C(Nc1ccccc1)N1CCN(C(=O)Nc2ccccc2)CC1 | 14.4% (inactive)
37 | Cn1ccnc1SCC(=O)Nc1ccc2c(c1)OCCO2 | 7.65% (inactive)
38 | O=C(c1cnn2ccccc12)N1CCc2ccccc21 | 97.7% (active)
39 | O=C(Nc1ccccc1-c1nc2ccccc2[nH]c1=O)c1cccs1 | -5.13% (inactive)
40 | FC(F)(F)C1CCCN(c2nsc3ccccc23)C1 (stereo unspecified) | -5.61% (inactive)
41 | COc1ccc(C(=O)NCc2nnc(SCCOc3ccccc3)n2C)cc1 | -8.47% (inactive)
42 | O=C(CN1CCN(S(=O)(=O)c2ccc(Cl)s2)CC1)NCc1ccc(Cl)cc1 | 34.8% (active)
43 | COc1ccc(C2CC(=O)NC(=O)C2)cc1 | 1.04% (inactive)
44 | O=C(NC(c1ccccc1)c1ccccc1)N1CCN(CCO)CC1 | 8.02% (inactive)
45 | CCCCc1ccc(NC(=S)N2CCCC(CO)C2)cc1 (stereo unspecified) | 87.2% (active)
46 | O=C(Nc1cc(-c2nc3ncccc3o2)ccc1Cl)c1ccco1 | -5.97% (inactive)

Row | SMILES | inhibition
47 | COc1ccc2c(c1OC)C(=O)N(c1ccc(O)cc1)C2 | 29.7% (inactive)
48 | O=C(Nc1ccc2c(c1)OCCO2)C1CCCN(c2ncccn2)C1 (stereo unspecified) | 66.6% (active)
49 | Cn1nccc1/C=N\NC(=O)c1ccc(Cl)cc1 | 30.8% (active)
50 | CC(=O)N1CCOc2ccc(S(=O)(=O)N3CCN(c4cccc(C(F)(F)F)c4)CC3)cc21 | -3.75% (inactive)
51 | CCOC(=O)C(C)n1cnc2c(nnn2-c2ccc(F)cc2)c1=O (stereo unspecified) | 18.3% (inactive)
52 | Cc1ccc([N+](=O)[O-])cc1S(=O)(=O)N1CCCN(C)CC1 | -3.46% (inactive)
53 | COc1ccc(NC(=O)Cn2ncn3c(cc4ccccc43)c2=O)c(OC)c1OC | -6.32% (inactive)
54 | Oc1ccc(-c2c(-c3ccccc3)nn3c(C(F)(F)F)cc(C(F)(F)F)nc23)cc1 | -10.8% (inactive)
55 | Cc1c(CCC(=O)N[C@@H](CC(C)C)C(=O)O)c(=O)oc2c(C)c3oc4c(c3cc12)CCCC4 | -1.24% (inactive)
56 | CC(=O)c1ccc(NC(=O)Nc2ccc([N+](=O)[O-])cc2C)cc1 | -6.96% (inactive)
57 | CCC(C)(C)C1CCC(=NNC(=O)c2ccc(Br)o2)CC1 (stereo unspecified) | 123% (active)
58 | O=C1CS(=O)CN1c1ccc(Oc2ccccc2)cc1 (stereo unspecified) | -11.4% (inactive)
59 | O=C(Nc1cccc(Cl)c1)Nc1nnc(-c2ccccc2)o1 | -12.3% (inactive)
60 | COc1ccc(-c2noc(-c3cccc(OC)c3OC)n2)cc1OC | 64.7% (active)
61 | COc1cc(/C=N/NC(=O)Nc2ccccc2)ccc1OCCOc1ccccc1C | -4.02% (inactive)
62 | COc1ccc(C(=O)NCc2nnc(SCC(=O)NC3=NCCS3)n2C)cc1 | -9.89% (inactive)
63 | Cc1cccc(N2C(=O)SC(SC(=Nc3ccccc3)Nc3ccccc3)C2=O)c1 (stereo unspecified) | 83.9% (active)
64 | Cc1ccc(Nc2nc(-c3sc(NC(=O)c4ccccc4)nc3C)cs2)cc1 | 16.8% (inactive)
65 | COc1cc(C2NC(=O)NC(c3ccccc3)=C2C(C)=O)c(Br)cc1OCC(N)=O (stereo unspecified) | -4.39% (inactive)
66 | CC(=O)Nc1ccc(NC(=O)c2sc3nc4c(c(-c5ccc(C)cc5)c3c2N)CCC4)cc1 | -4.09% (inactive)
67 | Cc1cc(C)nc(SCC(=O)c2ccc(Cl)cc2)n1 | -6.93% (inactive)
68 | Cc1ccnc(Nc2nc3ccccc3s2)n1 | 76.8% (active)
69 | Cc1ccccc1C(=O)NC(=S)Nc1ccc(N2CCN(C(=O)c3ccccc3)CC2)cc1 | -15.7% (inactive)

Row | SMILES | inhibition
70 | CS(=O)(=O)N(CC(=O)N1CCN(Cc2ccccc2)CC1)c1ccc2c(c1)OCCO2 | -18.5% (inactive)
71 | NS(=O)(=O)c1cc(C(=O)NCCOc2ccccc2)c(Cl)cc1Cl | -6.15% (inactive)
72 | CC1CC(C)CN(S(=O)(=O)c2cccc3nonc23)C1 (stereo unspecified) | -8.46% (inactive)
73 | O=C(Cc1ccccc1F)NC1CCSc2ccccc21 (stereo unspecified) | 8.44% (inactive)
74 | COc1cccc(C(=O)NNC(=O)/C=C/c2ccccc2)c1 | -15.7% (inactive)
75 | CCCCCCCCC(=O)NCCOc1ccccc1 | -16.7% (inactive)
76 | CC(C)(C)C(=O)Nc1ccc(-c2cn3cccnc3n2)cc1 | 32.2% (inactive)
77 | NC(=O)COC(=O)c1ccc2c(c1)C(=O)N(Cc1ccco1)C2=O | -6.38% (inactive)
78 | CCOC(=O)c1ccc(NC(=S)N2CCN(c3ccccn3)CC2)cc1 | -8.31% (inactive)
79 | COc1cc(C(=O)NN(CCC#N)C2=NS(=O)(=O)c3ccccc32)cc(OC)c1OC | -7% (inactive)
80 | COc1cccc(CNS(=O)(=O)c2ccc3c(c2)CC(C)N3C(C)=O)c1 (stereo unspecified) | -5.4% (inactive)
81 | CN(c1ccccc1)S(=O)(=O)c1cc(C(=O)Nc2nc3ccccc3[nH]2)ccc1Cl | 55.5% (inactive)
82 | Cc1ccc(S(=O)(=O)NCCC(=O)Nc2ccc(C)c(Cl)c2)cc1C | -2.35% (inactive)
83 | O=S(=O)(Nc1ccc(Oc2ncccn2)c(Cl)c1)c1ccc(F)cc1 | -3.73% (inactive)
84 | CCn1cc(C(=O)NCCC(=O)NCCO)c(=O)c2cc3c(cc21)OCO3 | -8.77% (inactive)
85 | Cc1ccc(SCCC(=O)Nc2cc(C)on2)cc1 | -4.4% (inactive)
86 | Cc1c(CC(=O)N2CCN(C(=O)C3COc4ccccc4O3)CC2)c(=O)oc2c(O)c(O)ccc12 (stereo unspecified) | 6.52% (inactive)
87 | O=C(Nc1ccc(O)cc1)c1ccc(NC(=O)c2ccco2)cc1 | 32.1% (active)
88 | COc1ccc(/C=N/NC(=O)C2CC2)c(OC)c1OC | -1.72% (inactive)
89 | Cc1nc2ccc(NC(=S)N3CCC(C)CC3)cc2nc1C | 33.9% (active)
90 | CCc1ccc2nc3sc(C(=O)Nc4nnc(CC)s4)c(N)c3cc2c1 | 48.9% (active)
91 | CCN(C(=O)CSc1nnc(-c2ccncc2)o1)c1ccccc1 | -4.1% (inactive)
